Experimental data from PubChem BioAssay (NCI).
This is part of a sample that, as a whole, favours compounds with a hit. Of some 83,000 tested, about 20% had one in any assay.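 Treatment: one concentration, 48 hours, 96-well format. Scoring: percent growth, with anything below 10 considered active.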 Calls of active or inactive are those of the source.

Legend:
Experiment in all cases: NCI-60 one-dose screen, 48 h (100 = growth as untreated, 0 = no growth, -100 = all killed)
Settings in all cases: 10 µM unless noted
RPMI-8226 leukemia = tested on: RPMI-8226 leukemia
OVCAR-8 ovarian = tested on: OVCAR-8 ovarian
OVCAR-5 ovarian = tested on: OVCAR-5 ovarian
OVCAR-4 ovarian = tested on: OVCAR-4 ovarian
SK-OV-3 ovarian = tested on: SK-OV-3 ovarian
HS 578T breast = tested on: HS 578T breast
NCI/ADR-RES ovarian = tested on: NCI/ADR-RES ovarian
T-47D breast = tested on: T-47D breast
OVCAR-3 ovarian = tested on: OVCAR-3 ovarian
IGROV1 ovarian = tested on: IGROV1 ovarian

Measured: growth

CN(C)c1ccc(/C=C\c2ccnc3ccccc23)cc1
inactive: OVCAR-8 ovarian 63.6% | OVCAR-5 ovarian 65% | OVCAR-4 ovarian 68.2% | SK-OV-3 ovarian 55.2% | HS 578T breast 84.9% | T-47D breast 65.4%
active: RPMI-8226 leukemia -18.1% | NCI/ADR-RES ovarian -35.5%

O=c1ccn(C2OC(CO)C(O)C2F)c(=O)[nH]1 (stereo not drawn)
inactive: RPMI-8226 leukemia 106% | OVCAR-8 ovarian 115% | OVCAR-5 ovarian 94% | OVCAR-4 ovarian 110% | SK-OV-3 ovarian 114% | OVCAR-3 ovarian 109% | HS 578T breast 140% | NCI/ADR-RES ovarian 98.5% | T-47D breast 90%

O=C(Nc1cccc([N+](=O)[O-])c1)c1cccc(C(=O)Nc2cccc([N+](=O)[O-])c2)c1
active: HS 578T breast 9.17%
inactive: RPMI-8226 leukemia 65.9% | OVCAR-8 ovarian 28.6% | OVCAR-5 ovarian 95.6% | OVCAR-4 ovarian 56.9% | SK-OV-3 ovarian 68.6% | OVCAR-3 ovarian 71.1% | NCI/ADR-RES ovarian 62.2% | T-47D breast 68.4%

O=C(O)c1ccccc1C(=O)OC1CCCC2CCCC21 (stereo not drawn)
inactive: RPMI-8226 leukemia 111% | OVCAR-8 ovarian 106% | OVCAR-5 ovarian 99.2% | SK-OV-3 ovarian 112% | OVCAR-3 ovarian 122% | NCI/ADR-RES ovarian 99% | T-47D breast 96.1%

COc1c(C)c2c(c(O)c1C/C=C(\C)CCC(=O)OCCN1CCOCC1)C(=O)OC2
inactive: RPMI-8226 leukemia 16% | OVCAR-8 ovarian 16.9% | OVCAR-5 ovarian 36.8% | SK-OV-3 ovarian 31.4% | IGROV1 ovarian 13% | OVCAR-3 ovarian 36.1% | HS 578T breast 50.4% | NCI/ADR-RES ovarian 21.5% | T-47D breast 29.3%

Cc1cc(CC(=O)O)n(C)c1C(=O)c1ccc(Cl)cc1
inactive: RPMI-8226 leukemia 103% | OVCAR-8 ovarian 97.7% | OVCAR-4 ovarian 119% | SK-OV-3 ovarian 119% | IGROV1 ovarian 114% | OVCAR-3 ovarian 118% | HS 578T breast 110% | NCI/ADR-RES ovarian 97.8%

O=C(c1ccccc1)c1ccccc1Cl
inactive: RPMI-8226 leukemia 88.5% | OVCAR-8 ovarian 108% | OVCAR-5 ovarian 104% | SK-OV-3 ovarian 108% | IGROV1 ovarian 106% | OVCAR-3 ovarian 106% | HS 578T breast 102% | NCI/ADR-RES ovarian 105% | T-47D breast 98.9%

O=[P@@]1(c2ccccc2)O[C@H](COCc2ccccc2)[C@@H](OCc2ccccc2)[C@H](OCc2ccccc2)[C@H]1NCc1ccccc1
inactive: OVCAR-8 ovarian 23.7% | OVCAR-5 ovarian 11.8% | SK-OV-3 ovarian 41.7% | OVCAR-3 ovarian 18.6% | HS 578T breast 49.9% | NCI/ADR-RES ovarian 12.5% | T-47D breast 15.9%
active: RPMI-8226 leukemia 5.97%

CC(NC(=O)C(C)Oc1ccc(Cl)cc1Cl)C(=O)O (stereo not drawn)
inactive: RPMI-8226 leukemia 125% | OVCAR-8 ovarian 107% | OVCAR-5 ovarian 95.7% | SK-OV-3 ovarian 102% | IGROV1 ovarian 84.8% | NCI/ADR-RES ovarian 96.7% | T-47D breast 108%

CCC[C@H](N[C@@H](C)C(=O)N1[C@H](C(=O)O)C[C@@H]2CCCC[C@@H]21)C(=O)OCC
inactive: RPMI-8226 leukemia 109% | OVCAR-8 ovarian 102% | OVCAR-5 ovarian 88.9% | SK-OV-3 ovarian 113% | IGROV1 ovarian 108% | OVCAR-3 ovarian 104% | HS 578T breast 98% | NCI/ADR-RES ovarian 98.5% | T-47D breast 124%
